PubChem BioAssay
Calls of active or inactive are those of the source.

Tests used:
[1] = system: PRMT1 (protein arginine N-methyltransferase 1); test: small molecules binding arginine methyltransferase PRMT1 – biochemical, small-molecule microarray, 635 nm fluorescence, primary screen (AID 1088); settings: higher = more signal;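 also: binding of Prmt1 protein to compounds spotted on small-molecule microarray slides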
[2] = growth effects on S. cerevisiae YJM789 – YJM789 clinical isolate, OD600, 24 h, basal, primary screen (AID 1089); settings: higher = more signal, called active from +8 up or from −8 down;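 also: growth of clinical yeast isolate S. cerevisiae YJM 789 seeded 1000 cells per well; test concentration not given here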
[3] = S. pombe growth modifiers, basal conditions – strain 972, OD600, 24 h, no modulator, primary screen (AID 1090);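 also: basal condition with compound alone and no growth modifier present; test concentration not given here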; settings: S. pombe 972 growth, higher = more signal, called active from +8 up or from −8 down
[4] = budding yeast growth modifiers under rapamycin – strain BY4716, OD600, 96 h, primary screen (AID 1091); also: test concentration not given here; settings: S. cerevisiae BY4716 + rapamycin, higher = more signal, called active from +8 up or from −8 down
[5] = biological target: Torsin-1A-interacting protein 2 (Homo sapiens) (UniProt Q8NFQ8); test: small molecules binding lysate-expressed LULL1 – cell lysate, human LULL1 lysate, 635/667 nm fluorescence, primary screen (AID 1092); settings: small-molecule microarray, hLULL1 lysate binding, 635 nm fluorescence; higher = more signal;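 also: probe is lysate of COS7 cells overexpressing human LULL1; score merges per-feature 667 nm fluorescence with signal-to-noise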
Sequence of Torsin-1A-interacting protein 2 (Homo sapiens) (Q8NFQ8 whole entry, looked up): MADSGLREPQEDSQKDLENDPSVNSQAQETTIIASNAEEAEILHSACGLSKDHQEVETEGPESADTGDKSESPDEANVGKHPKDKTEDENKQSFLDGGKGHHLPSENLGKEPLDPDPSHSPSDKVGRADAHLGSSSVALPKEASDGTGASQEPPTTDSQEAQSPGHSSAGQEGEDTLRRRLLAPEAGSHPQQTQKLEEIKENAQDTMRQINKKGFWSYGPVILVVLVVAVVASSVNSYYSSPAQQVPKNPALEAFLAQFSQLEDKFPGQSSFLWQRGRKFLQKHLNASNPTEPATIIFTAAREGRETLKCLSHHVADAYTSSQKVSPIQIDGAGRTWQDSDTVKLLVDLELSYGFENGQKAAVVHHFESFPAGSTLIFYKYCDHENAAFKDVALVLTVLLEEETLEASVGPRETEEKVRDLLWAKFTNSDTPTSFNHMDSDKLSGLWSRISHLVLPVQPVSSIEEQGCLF

[6] = optical density change of DRC41 E. coli – strain DRC41, OD650, 24 h, E. coli filamentation project, primary screen (AID 1093);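 also: MC1000 strain lacking acrAB efflux and sulA so SOS filamentation is blocked; test concentration not given here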; settings: E. coli DRC41 growth, higher = more signal, called active from +8 up or from −8 down
[7] = probe aLefty2 binding to arrayed compounds – biochemical, biotinylated probe, 635/667 nm fluorescence, primary screen (AID 1094); settings: small-molecule microarray, higher = more signal;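 also: score merges spot fluorescence near 667 nm with spot signal-to-noise ratio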
[8] = system: Noggin (protein binding on small-molecule microarray); test: small molecules binding Noggin protein – biochemical, 635/667 nm fluorescence, primary screen (AID 1095); settings: 635 nm fluorescence, higher = more signal;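 also: score merges 667 nm feature fluorescence with signal to noise over triplicate slides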
[9] = biological target: Neurogenic locus notch homolog protein 3 (Homo sapiens) (UniProt Q9UM47); test: small molecules binding NOTCH3 protein – biochemical, 635/667 nm fluorescence, primary screen (AID 1096); settings: small-molecule microarray, 635 nm fluorescence, higher = more signal
Sequence of Neurogenic locus notch homolog protein 3 (Homo sapiens) (Q9UM47 whole entry, looked up): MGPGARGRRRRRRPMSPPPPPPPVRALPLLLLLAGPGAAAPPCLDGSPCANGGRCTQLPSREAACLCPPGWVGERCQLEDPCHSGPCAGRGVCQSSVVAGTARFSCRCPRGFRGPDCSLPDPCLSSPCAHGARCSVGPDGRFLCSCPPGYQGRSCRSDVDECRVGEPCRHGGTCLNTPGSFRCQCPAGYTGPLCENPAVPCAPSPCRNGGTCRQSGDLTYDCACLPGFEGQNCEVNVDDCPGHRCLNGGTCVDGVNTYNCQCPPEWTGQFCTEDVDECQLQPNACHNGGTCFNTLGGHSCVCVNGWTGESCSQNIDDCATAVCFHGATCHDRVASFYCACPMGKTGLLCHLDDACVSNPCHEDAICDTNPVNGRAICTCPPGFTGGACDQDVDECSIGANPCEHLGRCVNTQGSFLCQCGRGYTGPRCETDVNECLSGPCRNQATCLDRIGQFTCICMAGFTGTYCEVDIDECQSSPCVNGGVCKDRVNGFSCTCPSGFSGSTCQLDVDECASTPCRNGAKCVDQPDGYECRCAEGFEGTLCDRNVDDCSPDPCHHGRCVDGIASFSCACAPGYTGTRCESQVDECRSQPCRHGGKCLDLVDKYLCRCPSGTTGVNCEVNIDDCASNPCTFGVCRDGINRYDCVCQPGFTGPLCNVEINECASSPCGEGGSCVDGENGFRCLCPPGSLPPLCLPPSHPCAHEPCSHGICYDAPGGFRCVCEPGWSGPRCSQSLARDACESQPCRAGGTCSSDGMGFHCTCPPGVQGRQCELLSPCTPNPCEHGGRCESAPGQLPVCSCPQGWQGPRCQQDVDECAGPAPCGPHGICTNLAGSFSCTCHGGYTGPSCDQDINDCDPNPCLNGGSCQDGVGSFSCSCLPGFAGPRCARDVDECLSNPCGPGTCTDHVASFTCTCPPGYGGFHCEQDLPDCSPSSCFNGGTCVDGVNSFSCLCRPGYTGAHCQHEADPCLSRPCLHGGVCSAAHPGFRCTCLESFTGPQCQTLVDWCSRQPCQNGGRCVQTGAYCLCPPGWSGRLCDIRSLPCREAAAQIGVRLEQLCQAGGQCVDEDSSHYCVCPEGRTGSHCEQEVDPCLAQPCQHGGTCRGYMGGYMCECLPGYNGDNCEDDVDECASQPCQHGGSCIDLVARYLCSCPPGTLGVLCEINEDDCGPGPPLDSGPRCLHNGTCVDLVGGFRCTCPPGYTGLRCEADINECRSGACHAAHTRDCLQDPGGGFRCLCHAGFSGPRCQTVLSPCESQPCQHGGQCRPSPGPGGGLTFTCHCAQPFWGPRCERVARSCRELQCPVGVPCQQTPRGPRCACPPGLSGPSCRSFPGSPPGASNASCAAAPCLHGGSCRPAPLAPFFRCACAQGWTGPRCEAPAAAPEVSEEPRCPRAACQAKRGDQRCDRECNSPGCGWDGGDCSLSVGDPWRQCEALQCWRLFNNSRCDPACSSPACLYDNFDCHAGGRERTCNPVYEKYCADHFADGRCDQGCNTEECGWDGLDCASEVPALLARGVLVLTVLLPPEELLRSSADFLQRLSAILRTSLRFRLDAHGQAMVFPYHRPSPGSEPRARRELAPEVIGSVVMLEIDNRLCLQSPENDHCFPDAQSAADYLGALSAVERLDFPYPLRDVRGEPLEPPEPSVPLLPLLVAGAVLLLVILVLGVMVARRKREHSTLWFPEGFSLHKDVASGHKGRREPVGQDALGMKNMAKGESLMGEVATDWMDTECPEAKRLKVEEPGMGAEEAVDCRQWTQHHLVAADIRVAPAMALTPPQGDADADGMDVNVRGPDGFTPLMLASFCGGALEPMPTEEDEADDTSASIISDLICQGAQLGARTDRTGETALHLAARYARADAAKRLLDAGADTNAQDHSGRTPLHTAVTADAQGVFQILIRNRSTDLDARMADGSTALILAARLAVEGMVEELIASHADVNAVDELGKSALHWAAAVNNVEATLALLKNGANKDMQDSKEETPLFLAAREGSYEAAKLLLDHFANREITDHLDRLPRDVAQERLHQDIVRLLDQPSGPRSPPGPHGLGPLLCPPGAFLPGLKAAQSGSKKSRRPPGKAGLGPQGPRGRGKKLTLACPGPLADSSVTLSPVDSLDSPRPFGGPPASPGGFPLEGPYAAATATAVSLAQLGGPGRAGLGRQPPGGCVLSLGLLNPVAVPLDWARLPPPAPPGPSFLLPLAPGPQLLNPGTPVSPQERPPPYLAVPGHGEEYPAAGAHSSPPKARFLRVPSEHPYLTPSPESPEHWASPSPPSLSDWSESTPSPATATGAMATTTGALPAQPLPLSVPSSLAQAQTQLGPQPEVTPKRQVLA

[10] = probe aEGFR binding to arrayed compounds – biochemical, biotinylated probe, 635/667 nm fluorescence, primary screen (AID 1097); settings: small-molecule microarray, higher = more signal;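 also: probe is a biotinylated anti-EGFR antibody binding compounds printed on slides; score combines fluorescence near 667 nm and signal to noise of each spot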

Row | Structure (SMILES) | composite z-score [1] | z-score [2] | z-score [3] | z-score [4] | composite z-score [5] | z-score [6] | composite z-score [7] | composite z-score [8] | composite z-score [9] | composite z-score [10]
1 | C=C[C@@H](COC(=O)OC(C)(C)C)N(Cc1ccc(OC)cc1)S(=O)(=O)c1ccc(Br)cc1 | 0.345 | -0.374 (inactive) | -0.521 (inactive) | -0.555 (inactive) | 0.269 | -0.701 (inactive) | 0.047 | 1.07 | 1.12 | -0.0088
2 | CCS[C@H]1[C@@H](C(=O)O)[C@H](c2ccc(C)cc2)N(S(=O)(=O)c2ccc(C)cc2)[C@@H]1CC | 0.811 | -0.406 (inactive) | 0.588 (inactive) | -0.0003 (inactive) | 3.26 | 0.401 (inactive) | 0.105 | -0.0193 | 1.11 | -0.0563
3 | COc1cc(NN2C(C(O)c3ccco3)C=CC3C(=O)N(c4ccccc4)C(=O)C32)cc(OC)c1OC (stereo not given) | 0.216 | 0.602 (inactive) | 0.0991 (inactive) | -0.234 (inactive) | 2.41 | -1.18 (inactive) | -0.2 | 0.0945 | 0.703 | -0.0688
4 | CC(C)NC(=O)[C@@]1(c2ccc([N+](=O)[O-])cc2)CC(=O)N(C2CCCCC2)[C@@H]1c1ccc(CO)cc1I | 1.03 | 0.719 (inactive) | 0.475 (inactive) | 2.6 (inactive) | 2.33 | 1.21 (inactive) | 0.134 | -0.941 | -0.0996 | -0.0185
5 | C=C(COC)/C(=C/C[C@@H](OC(C)=O)c1ccc(OCCO)cc1)c1cnc2ccccc2c1 | 1.19 | -0.938 (inactive) | -1.5 (inactive) | -1.05 (inactive) | 0.014 | 2.33 (inactive) | -0.0998 | 1.89 | 1.08 | -0.067
6 | COc1ccc(C#Cc2ccc3c(c2)[C@]2(C(=O)N3)[C@H](C(=O)NC[C@H](O)c3ccccc3)[C@H]3C(=O)O[C@H](c4ccccc4)[C@H](c4ccccc4)N3[C@@H]2c2ccc(O)cc2)cc1 | 1.55 | 2.26 (inactive) | 0.984 (inactive) | 2.2 (inactive) | 2.98 | -0.0198 (inactive) | 0.0078 | 0.904 | 0.729 | 0.0996
7 | COCCOC(=O)N1C(=O)[C@@]2(c3cc(C#Cc4ccc(OC)cc4)ccc31)[C@H](c1ccc(O)cc1)N1[C@H](c3ccccc3)[C@H](c3ccccc3)OC(=O)[C@H]1[C@@H]2C(=O)N1CCc2cc(OC)c(OC)cc2C1 | 1.55 | 0.728 (inactive) | -0.133 (inactive) | 0.803 (inactive) | 2.49 | 1.37 (inactive) | -0.0412 | 0.75 | 1.08 | -0.115
8 | CO[C@H]1O[C@H](CO)[C@@H](OC(=O)Nc2cccc(F)c2)[C@H](OC(=O)Nc2ccccc2)[C@@H]1OC(=O)Nc1ccccc1 | 1.53 | 0.347 (inactive) | 1.32 (inactive) | 14.4 (active) | 3.12 | -0.621 (inactive) | 0.182 | 0.286 | 1.09 | 0.181
9 | CCC(CC)C(O)C1C=CC2C(=O)NC(=O)C2N1Nc1ccc(Cl)cc1Cl (stereo not given) | 1.4 | 0.446 (inactive) | -5.81 (inactive) | 1.34 (inactive) | 3.13 | -1.57 (inactive) | -0.0306 | -0.284 | 1.01 | -0.0352
10 | COCCOC(=O)N1C(=O)[C@@]2(c3cc(C#CCC(C(=O)OC)C(=O)OC)ccc31)[C@H](C(=O)N1CCN(c3ncccn3)CC1)[C@H]1C(=O)O[C@H](c3ccccc3)[C@H](c3ccccc3)N1[C@@H]2c1ccccc1OCCO | 1.55 | 1.59 (inactive) | 1.33 (inactive) | 6.3 (inactive) | 1.88 | 0.156 (inactive) | -0.0726 | 1.71 | 1.06 | 0.0537
11 | C=CCOC(=O)[C@H]1[C@@H]2C(=O)O[C@@H](c3ccccc3)[C@@H](c3ccccc3)N2[C@@H](c2ccc(OCCOC(=O)[C@H]3C[C@H]4C(=O)N[C@@H](CCCCN(C)C)C(=O)N4[C@H]3c3ccc(O)cc3)cc2)[C@]12C(=O)Nc1ccc(I)cc12 | 1.55 | -0.0743 (inactive) | -0.526 (inactive) | -0.698 (inactive) | 2.49 | -0.411 (inactive) | 0.172 | 1.73 | 1.07 | 0.124
12 | NC(=O)NCC#Cc1ccc2c(c1)[C@]1(C(=O)N2)[C@H](C(N)=O)[C@H]2C(=O)O[C@H](c3ccccc3)[C@H](c3ccccc3)N2[C@@H]1c1ccc(O)cc1 | 0.317 | -0.989 (inactive) | -0.434 (inactive) | -0.07 (inactive) | 3.6 | 0.792 (inactive) | 0.411 | 0.544 | -0.382 | -0.413
13 | Cc1ccc(S[C@]2(C(=O)NCCCN(C)C)CC(=O)N(Cc3cc(C(F)(F)F)cc(C(F)(F)F)c3)[C@@H]2c2ccc(CO)cc2I)cc1 | -0.371 | -1.17 (inactive) | -3.06 (inactive) | 1.03 (inactive) | 1.77 | 0.888 (inactive) | 0.269 | -1.64 | -0.937 | -0.0246
14 | COC(=O)[C@@]1(Cc2ccccc2)[C@H]2c3cc(C(=O)N4CCCC4)n(Cc4ccc(S(C)(=O)=O)cc4)c3C[C@H]2CN1C(=O)c1ccccc1 | 0.375 | 0.527 (inactive) | 0.955 (inactive) | 0.671 (inactive) | 3.56 | -0.47 (inactive) | 0.0495 | 0.0689 | 1.01 | 0.348
